According to the supplement of paper PMC6555819:

Experiments:
Assay in all cases: PBM binding z-score (relative to random genomic background probes); higher = stronger binding; sequences stand for … in GC…GCGATTGACAGCGTAGAATGAAGG
[1] = test system: PPARg:RXRa DBDmut IVT, anti-RXR (DBD mutation: RXRa K156A/R161A, NR concentration 270 nM, RXRa partner concentration 90 nM)
Summary of the method: (§1)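 On custom Agilent 4×180K arrays, double-stranded probes with 34-nt variable regions carried direct-repeat seeds, single-nucleotide variants, half-site ablations or random human genomic background. Ligand-free nuclear receptor dimers were applied for 1 h, and binding was read with antibodies against each partner (one per run). Binding z-scores come from regression-normalized fluorescence, with the random background probes as reference.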

[2] = test system: PPARg:RXRa IVT, anti-PPARg (NR concentration 270 nM, RXRa partner concentration 90 nM)
Summary of the method: as §1

[3] = test system: PPARg DBDmut:RXRa IVT, anti-PPARg (DBD mutation: PPARg1 K132A/R137A, NR concentration 270 nM, RXRa partner concentration 90 nM)
Summary of the method: as §1

[4] = test system: PPARg DBDmut IVT, anti-PPARg (DBD mutation: PPARg1 K132A/R137A, NR concentration 270 nM)
Summary of the method: as §1

[5] = test system: PPARg homodimer (NR concentration 180 nM)
Summary of the method: as §1

[6] = test system: PXR:RXRa (NR concentration 270 nM, RXRa partner concentration 90 nM)
Summary of the method: as §1

[7] = test system: PXR homodimer (NR concentration 270 nM)
Summary of the method: as §1

[8] = test system: RARa:RXR (NR concentration 270 nM, RXRa partner concentration 90 nM)
Summary of the method: as §1

[9] = test system: RARa homodimer (NR concentration 270 nM)
Summary of the method: as §1

[10] = test system: RARb:RXRa (NR concentration 270 nM, RXRa partner concentration 90 nM)
Summary of the method: as §1

| Sequence | PBM binding z-score [1] | PBM binding z-score [2] | PBM binding z-score [3] | PBM binding z-score [4] | PBM binding z-score [5] | PBM binding z-score [6] | PBM binding z-score [7] | PBM binding z-score [8] | PBM binding z-score [9] | PBM binding z-score [10] |
| --- | --- | --- | --- | --- | --- | --- | --- | --- | --- | --- |
| CCTACTGGGCCAAAAAGGTCGTTGATGCCGATAA | 3.16 | 2.91 | -0.0977 | -1.31 | 0.923 | 1.69 | 0.426 | 1.77 | 0.0186 | 1.48 |
| TGGAGTAGGTTAGTCGGGGCATTCAGCCAACATA | 3.42 | 3.51 | -0.389 | -0.234 | 1.08 | 0.401 | 0.996 | 0.374 | 0.676 | 1.03 |
| CGAACTAGGTCAGAACAGGACACTGAAGGATGAT | 7.14 | 7.36 | 1.14 | 1.38 | 0.688 | 0.996 | -0.0376 | 1.24 | 0.452 | 2.9 |
| ATCGAAAGGTCGTGAGGTGAGTATTCAGAAAGGC | 0.173 | 2.36 | 0.908 | 0.365 | 1.83 | 3.37 | 0.136 | 4.62 | 0.587 | 4.08 |
| TCAGAAAGGTGAAGGTAACTCAGGTACGCAGTCG | 4.06 | 2.93 | 0.125 | 0.136 | 0.958 | 1.12 | 0.164 | 1.88 | 0.504 | 3.25 |
| TCGAGTAGGTTAGGTGCATTCAGAATGGCGTCGA | 1.94 | 1.03 | -0.609 | -0.486 | -0.132 | 0.0438 | 0.333 | -0.0756 | -0.18 | 0.175 |
| TCTTGTAGATAAAGCAGGTTAAGAAAGCCTGAGT | 1.9 | 0.689 | -0.607 | 0.523 | 0.35 | 0.561 | 0.376 | 0.708 | 0.783 | 0.2 |
| GGACCGAGGGCATTCGAGTTGATAGCATGGCGAT | 0.308 | 0.267 | -0.812 | -0.98 | -0.223 | 4.17 | 1.3 | 0.835 | -0.77 | 1.88 |
| CCTCGGAGGACAACAGGAGGTCAGAGGTGCCAGA | -0.227 | 0.737 | -1.23 | -1.03 | 1.99 | 2.36 | 0.719 | 2.6 | 0.638 | 3 |
| CGAACTAGGTCACAGAGGTCAAAGTCCGTGCGTA | 8.62 | 8.94 | 8.99 | 6.82 | 9.8 | 6.92 | 13.2 | 7.77 | 5.26 | 5.23 |
| CACACTAGGTCAAGGTCAAAGTCGGTTTGTGCCA | 7.8 | 8.02 | 6.91 | 5.72 | 7.79 | 5.54 | 4.08 | 5.87 | 3.51 | 5.03 |
| CCTACTGGGCCATTCACAGGTCATTGATCATATG | 4.38 | 4.07 | 0.164 | 0.233 | 1.37 | 2.11 | 0.599 | 2.4 | 0.567 | 2.03 |
| CGTCCAAGGTCAGCAGGTCAGCGAAAGCGACGTG | 3.38 | 3.9 | -0.473 | -0.272 | 3.39 | 4.07 | 0.421 | 5.3 | 1.49 | 5.43 |
| AGAATGAGGTTACCGAAGATCAGGGAAACGCTTG | 3.97 | 3.55 | 0.906 | 0.381 | 0.444 | 1.61 | -0.388 | 2.46 | -1.23 | 2.19 |
| GCGACTGGGGCAAGGCAGGTTACCATAAGGTTGG | 3.58 | 3.12 | 0.704 | -0.934 | 0.688 | 0.207 | -0.567 | 0.854 | -0.915 | 0.95 |
| CCGAGTAGGTTATGGGGTATTCAGGCAACGGTGA | 3.61 | 3.4 | -0.421 | -0.159 | 1.48 | 0.386 | 0.458 | 0.453 | 1.06 | 0.8 |
| TCTGTTAGTTGATTAGGGCAACCGAAACAGCGGA | 1.71 | 1.89 | 1.51 | 1.52 | 1.09 | 0.57 | 0.354 | 0.456 | 0.969 | 1.19 |
| ATATGTAGGTTACATCCGGGTCATTCAAGCTATG | 7.38 | 7.61 | 3.54 | 2.95 | 2.2 | 3.81 | 1.61 | 4.07 | 0.831 | 2.43 |
| CATACTAGGTCACGAAAGGTCAAAGTCGAATGAC | 7.83 | 8.34 | 2.56 | 1.91 | 3.01 | 7.08 | 3.85 | 7.57 | 4.19 | 5.65 |

| Sequence | PBM binding z-score [1] | PBM binding z-score [2] | PBM binding z-score [3] | PBM binding z-score [4] | PBM binding z-score [5] | PBM binding z-score [6] | PBM binding z-score [7] | PBM binding z-score [8] | PBM binding z-score [9] | PBM binding z-score [10] |
| --- | --- | --- | --- | --- | --- | --- | --- | --- | --- | --- |
| CCTCGGAGAACAGAAGGTCAGAGCTGTCCGCTTT | 0.0999 | -0.304 | -1.44 | -1.47 | 1.67 | 1.44 | 0.0963 | 1.92 | 0.634 | 2.42 |
| ATCGAAAGGTCGAGGTGAGAATAGAGAAAGGGAA | 0.541 | 2.39 | 1.22 | 0.93 | 0.599 | 2.36 | 0.337 | 3.52 | 0.51 | 4.16 |
| CAAACTAGGTCAAGAGGTCAAAGACCGCTTCCCG | 8.33 | 8.34 | 1.4 | 0.266 | 5.54 | 5.94 | 1.78 | 7.58 | 1.89 | 5.61 |
| ATCGAAGGGTCGTGAGGTGAGTATACAGAAAGGC | -0.293 | 1.48 | 0.829 | 0.999 | 1.33 | 2 | 0.191 | 2.84 | 0.629 | 2.61 |
| ATCAAAAGGTCGTGAGGTGAGTATACAGAAAGGC | 0.609 | 2.81 | 1.96 | 1.55 | 2.38 | 3.53 | 1.09 | 4.34 | 1.26 | 4.29 |
| GCTGCTAGGTCAACTAATGGTCAGCTAAAGCTCG | 4.24 | 3.84 | -0.334 | -0.784 | 1.66 | 1.37 | -0.568 | 2.35 | -0.116 | 4.03 |
| TCGCCTAGGTCATGCGGGCCAGTATAGTGTCGGC | 2.3 | 2.74 | -0.0945 | -0.593 | 0.827 | 1.45 | -0.348 | 2.59 | -0.685 | 3.87 |
| CGAACTAGGTCAATGACAGGACAGTGAATAGTAA | 8.25 | 7.96 | 1.69 | 1.41 | 1.62 | 1.12 | -0.0371 | 1.75 | 0.354 | 3.64 |
| GCTAGCAGGCCATTCGGGTCACTCAATGACGGGC | 1.31 | 1.58 | -0.52 | -0.659 | 0.0772 | 1.83 | 1.45 | 1.71 | -0.872 | 1.96 |
| GCTATAAGTTGAAAGGGCAACCGAATGATTCTCG | 0.434 | 0.831 | 0.223 | 0.266 | 1.11 | 1.41 | 0.107 | 2.56 | 0.129 | 2.46 |
| ATCGAAAGGTCGTGAGGTGAGTATCCAGAAAGGC | 0.293 | 2.48 | 1.2 | 1.27 | 1.41 | 3.13 | 0.135 | 4.25 | 0.545 | 3.93 |
| TCAGACAGGTGAAAGTAACTCAGGTACGCAGTCG | 2.49 | 1 | 0.398 | 0.588 | 0.14 | 0.584 | 0.498 | 0.768 | 0.295 | 0.907 |
| CGTCCAAGGTCAATCCTAGGTCAGTGAAAGCATT | 3.45 | 4.04 | 0.153 | 0.742 | 6.19 | 5.13 | 0.983 | 6.44 | 1.8 | 5.33 |
| AGAACGAGAGCACGCTGAGTTGATAGCAGAGTAG | 0.0563 | -0.2 | -0.0826 | -0.875 | -0.952 | -0.515 | -0.415 | -0.666 | -1.23 | -0.39 |
| AGAACGAGGGCACGCTCAGTTGATAGCAGAGTAG | 3.98 | 4.09 | 0.654 | 0.271 | 0.0615 | 0.642 | 0.028 | 0.591 | -0.377 | 2.64 |
| ACTTACGGGTCAACTAGGTTATAGCACGCGTATA | 3.88 | 4.98 | 1.29 | 1.61 | 2.6 | 4.26 | 0.766 | 4.91 | 1.54 | 4.36 |
| CGTCAAAGTTCAAGGTAACATAACAGAAAGCAGC | 0.0346 | 2.06 | 0.987 | 0.494 | 2.78 | 4.26 | 2.87 | 3.65 | 1.23 | 5.13 |
| GCGACTGGGGCAAAGCAGGGTACCATAAGGTTGG | 3.87 | 3.24 | -0.359 | -0.643 | -0.201 | -0.102 | -0.367 | 0.315 | -0.579 | 0.894 |
| TCGAGTACGTTAGTCGGGGCATTCAGCCAACATA | 0.607 | -0.44 | -0.411 | -0.712 | -0.34 | -0.0967 | -0.478 | -0.134 | -0.667 | 0.019 |
